PubChem BioAssay (EPA / NIEHS)
Calls of active or inactive are those of the source. Rule for the calls: active = hit-call score of the fitted dose curve at least 0.9, where 1 is the maximum; inactive = score below 0.9.

How the values were obtained:
Details in all cases: mRNA level, 48 h; actives raise or lower the signal
[1] = read-out: Glutathione S-Transferase (GSTA2), GSTA2 (gene 2939); test: LTEA_HepaRG_GSTA2: Life Technologies and Expression Analysis (LTEA) Assay for Glutathione S-Transferase (GSTA2) using HepaRG (AID 2283497)
Outline: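 Human HepaRG cells, plated 48 h, then exposed in serum-free induction medium for 48 h to eight half-log concentrations up to 100 uM in 0.5% DMSO, duplicate. GSTA2 mRNA by qRT-PCR, normalized to ACTB/GAPDH/POLR2A; bidirectional fit versus DMSO.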

[2] = read-out: Glutamate-cysteine ligase catalytic (GCLC), GCLC (gene 2729); test: LTEA_HepaRG_GCLC: Life Technologies and Expression Analysis (LTEA) Assay for Glutamate-cysteine ligase catalytic (GCLC) using HepaRG (AID 2283498)
Outline: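 Differentiated human HepaRG cells, plated 48 h then switched to serum-free induction medium, were exposed in duplicate for 48 h to 8 half-log concentrations topping at 100 uM in 0.5% DMSO. GCLC mRNA was quantified by qRT-PCR against ACTB, GAPDH and POLR2A.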

[3] = read-out: Glutamate-cysteine ligase regulatory (GCLM), GCLM (gene 2730); test: LTEA_HepaRG_GCLM: Life Technologies and Expression Analysis (LTEA) Assay for Glutamate-cysteine ligase regulatory (GCLM) using HepaRG (AID 2283500)
Outline: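 Human liver HepaRG cultures receive test chemicals for 48 hours at up to 100 uM in 0.5% DMSO. GCLM expression is measured by qRT-PCR and analysed for increases or decreases against vehicle.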

[4] = read-out: Glutathione S-transferase M3 (GSTM3), GSTM3 (gene 2947); test: LTEA_HepaRG_GSTM3: Life Technologies and Expression Analysis (LTEA) Assay for Glutathione S-transferase M3 (GSTM3) using HepaRG (AID 2283501)
Outline: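 Expression of GSTM3 is determined by qRT-PCR in human liver HepaRG cells treated 48 h with an 8-point half-log range from 100 uM in 0.5% DMSO.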

[5] = read-out: Heat shock 70 kDa protein 1 (HSPA1A), gene 3303; test: LTEA_HepaRG_HSPA1A: Life Technologies and Expression Analysis (LTEA) Assay for Heat shock 70 kDa protein 1 (HSPA1A) using HepaRG (AID 2283502)
Outline: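 HSPA1A induction in human HepaRG liver cells is measured after 48 h of chemical treatment (100 uM maximum, 0.5% DMSO vehicle). Expression comes from qRT-PCR normalized to endogenous controls.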

[6] = read-out: Hypoxia-inducible factor 1-alpha (Homo sapiens) (UniProt Q16665); test: LTEA_HepaRG_HIF1A: Life Technologies and Expression Analysis (LTEA) Assay for Hypoxia-inducible factor 1 (HIF1A) Trancription factor using HepaRG (AID 2283503)
Outline: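 HepaRG, 48 h exposure, 8-pt half-log series from 100 uM, 0.5% DMSO vehicle, duplicates. Readout: HIF1A transcript by qRT-PCR (Fluidigm array), housekeeping-normalised. Bidirectional curve fit vs DMSO baseline.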

[7] = read-out: 3-Hydroxy-3-Methylglutaryl-CoA Synthase 2 (HMGCS2), HMGCS2 (gene 3158); test: LTEA_HepaRG_HMGCS2: Life Technologies and Expression Analysis (LTEA) Assay for 3-Hydroxy-3-Methylglutaryl-CoA Synthase 2 (HMGCS2) using HepaRG (AID 2283504)
Outline: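 This steatosis marker was read as HMGCS2 mRNA change in HepaRG cells treated 48 h with up to 100 uM chemical. Normalisation used housekeeping genes; activity in either direction was fitted relative to 0.5% DMSO vehicle.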

HGF (gene 3082) = test: LTEA_HepaRG_HGF: Life Technologies and Expression Analysis (LTEA) Assay for Hepatocyte Growth Facto (HGF) using HepaRG (AID 2283505)
Outline: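 Using HepaRG monolayers kept in 0.5% DMSO, chemicals were tested in duplicate over eight half-log concentrations from 100 uM for 48 h. Endpoint: HGF mRNA change relative to DMSO, normalized to ACTB/GAPDH/POLR2A.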

[8] = read-out: Insulin Like Growth Factor 1 (IGF1), IGF1 (gene 3479); test: LTEA_HepaRG_IGF1: Life Technologies and Expression Analysis (LTEA) Assay for Insulin Like Growth Factor 1 (IGF1) using HepaRG (AID 2283506)
Outline: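 Using human HepaRG liver cells, IGF1 transcript induction or suppression is measured 48 h after dosing across eight concentrations capped at 100 uM. Values derive from bidirectional concentration-response fitting with DMSO as baseline.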

[9] = read-out: Intercellular Adhesion Molecule 1 (ICAM1), ICAM1 (gene 3383); test: LTEA_HepaRG_ICAM1: Life Technologies and Expression Analysis (LTEA) Assay for Intercellular Adhesion Molecule 1 (ICAM1) using HepaRG (AID 2283507)
Outline: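 Using the human liver line HepaRG, compounds are tested in duplicate over 48 h at concentrations up to 100 uM. Expression is determined by TaqMan qRT-PCR, normalized to endogenous controls, and analysed relative to 0.5% DMSO vehicle.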

[10] = read-out: Insulin-like growth factor-binding protein 1 (IGFBP1), IGFBP1 (gene 3484); test: LTEA_HepaRG_IGFBP1: Life Technologies and Expression Analysis (LTEA) Assay for Insulin-like growth factor-binding protein 1 (IGFBP1) using HepaRG (AID 2283508)
Outline: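 HepaRG, 48 h, 8 conc. (max 100 uM, half-log), duplicates, 0.5% DMSO. Readout: TaqMan qRT-PCR, ACTB/GAPDH/POLR2A normalisation. Fit: bidirectional vs DMSO.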

[11] = read-out: Interleukin 6 (IL6), IL6 (gene 3569); test: LTEA_HepaRG_IL6: Life Technologies and Expression Analysis (LTEA) Assay for Interleukin 6 (IL6) using HepaRG (AID 2283509)
Outline: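 Differentiated human HepaRG cells, plated 48 h then switched to serum-free induction medium, were exposed in duplicate for 48 h to eight half-log concentrations up to 100 uM in 0.5% DMSO. IL6 mRNA measured by qRT-PCR, normalized to ACTB/GAPDH/POLR2A.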

[12] = read-out: Interleukin 6 Receptor (IL6R), IL6R (gene 3570); test: LTEA_HepaRG_IL6R: Life Technologies and Expression Analysis (LTEA) Assay for Interleukin 6 Receptor (IL6R) using HepaRG (AID 2283510)
Outline: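 Concentration-response in human liver HepaRG cells: eight concentrations from 100 uM downward by half-logs, 48 h exposure, 0.5% DMSO vehicle. IL6R mRNA change measured by qRT-PCR and fitted in both directions relative to vehicle.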

[13] = read-out: Potassium channel subfamily K member 1 (KCNK1), KCNK1 (gene 3775); test: LTEA_HepaRG_KCNK1: Life Technologies and Expression Analysis (LTEA) Assay for Potassium channel subfamily K member 1 (KCNK1) using HepaRG (AID 2283511)
Outline: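 Differentiated human HepaRG cells in serum-free induction medium were exposed in duplicate for 48 h to 8 half-log concentrations up to 100 uM in 0.5% DMSO. KCNK1 mRNA was measured by TaqMan qRT-PCR, normalized to ACTB, GAPDH and POLR2A, and fitted bidirectionally versus DMSO.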

[14] = read-out: Keratin 19 (KRT19), KRT19 (gene 3880); test: LTEA_HepaRG_KRT19: Life Technologies and Expression Analysis (LTEA) Assay for Keratin 19 (KRT19) using HepaRG (AID 2283512)
Outline: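 Readout is qRT-PCR of KRT19 mRNA, normalized to ACTB, GAPDH and POLR2A, from HepaRG cells treated 48 h with eight-point half-log dilutions topping at 100 uM. Activity in either direction is scored relative to 0.5% DMSO vehicle.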

[15] = read-out: JUN Transcription Factor, JUN (gene 3725); test: LTEA_HepaRG_JUN: Life Technologies and Expression Analysis (LTEA) Assay for JUN Transcription Factor using HepaRG (AID 2283513)
Outline: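 Human HepaRG liver cells receive test chemicals in 0.5% DMSO for 48 h across an eight-point range topping at 100 uM. Expression changes in JUN are scored in both directions against the DMSO vehicle.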

[16] = read-out: Lipase C (LIPC), LIPC (gene 3990); test: LTEA_HepaRG_LIPC: Life Technologies and Expression Analysis (LTEA) Assay for Lipase C (LIPC) using HepaRG (AID 2283514)
Outline: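 Differentiated human HepaRG cells in serum-free induction medium were exposed in duplicate for 48 h to eight concentrations (top 100 uM, half-log steps, 0.5% DMSO). LIPC mRNA was quantified by TaqMan qRT-PCR, normalized to ACTB, GAPDH and POLR2A, with bidirectional fitting versus DMSO.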

[17] = read-out: Lipoprotein lipase (LPL), LPL (gene 4023); test: LTEA_HepaRG_LPL: Life Technologies and Expression Analysis (LTEA) Assay for Lipoprotein lipase (LPL) using HepaRG (AID 2283515)
Outline: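 Differentiated human HepaRG cells in serum-free induction medium were exposed in duplicate for 48 h to eight half-log concentrations (top 100 uM) in 0.5% DMSO. LPL mRNA was quantified by TaqMan qRT-PCR, normalized to ACTB, GAPDH and POLR2A.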

[18] = read-out: MicroRNA 122 (MIR122), gene 406906; test: LTEA_HepaRG_MIR122: Life Technologies and Expression Analysis (LTEA) Assay for MicroRNA 122 (MIR122) using HepaRG (AID 2283516); note: the transcript read is the microRNA miR-122
Outline: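 HepaRG, 48 h exposure, 8-pt half-log from 100 uM, 0.5% DMSO; TaqMan qRT-PCR; bidirectional fit vs DMSO.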

[19] = read-out: growth arrest and DNA damage 45 (GADD45G), GADD45G (gene 10912); test: LTEA_HepaRG_GADD45G: Life Technologies and Expression Analysis (LTEA) Assay for growth arrest and DNA damage 45 (GADD45G) using HepaRG (AID 2283499)
Outline: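 Concentration-response in HepaRG: 48 h dosing, 0.5% DMSO, highest level 100 uM. GADD45G expression by qRT-PCR, normalised to endogenous controls; bidirectional fit to DMSO.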

Sequence of Hypoxia-inducible factor 1-alpha (Homo sapiens) (Q16665 whole entry, looked up): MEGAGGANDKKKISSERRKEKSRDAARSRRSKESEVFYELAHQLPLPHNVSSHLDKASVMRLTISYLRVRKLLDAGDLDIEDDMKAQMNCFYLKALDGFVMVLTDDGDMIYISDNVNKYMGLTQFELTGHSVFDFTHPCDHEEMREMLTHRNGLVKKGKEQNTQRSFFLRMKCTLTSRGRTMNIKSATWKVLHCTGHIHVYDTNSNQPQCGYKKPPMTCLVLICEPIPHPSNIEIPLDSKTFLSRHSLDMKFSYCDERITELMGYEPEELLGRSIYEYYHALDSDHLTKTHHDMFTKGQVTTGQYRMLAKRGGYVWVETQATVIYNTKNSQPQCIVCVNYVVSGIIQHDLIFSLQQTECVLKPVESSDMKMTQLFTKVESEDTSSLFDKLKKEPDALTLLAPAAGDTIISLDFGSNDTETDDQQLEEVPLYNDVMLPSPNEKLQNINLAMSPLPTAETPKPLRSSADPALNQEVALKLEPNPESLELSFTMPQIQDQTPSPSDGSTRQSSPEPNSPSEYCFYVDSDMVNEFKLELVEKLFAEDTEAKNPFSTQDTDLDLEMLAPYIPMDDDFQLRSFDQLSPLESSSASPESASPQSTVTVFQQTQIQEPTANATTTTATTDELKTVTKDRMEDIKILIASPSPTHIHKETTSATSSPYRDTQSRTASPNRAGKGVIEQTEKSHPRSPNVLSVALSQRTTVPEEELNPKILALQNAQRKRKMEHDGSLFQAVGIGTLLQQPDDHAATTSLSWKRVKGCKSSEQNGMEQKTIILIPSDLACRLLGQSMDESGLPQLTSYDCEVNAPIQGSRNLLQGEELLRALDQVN

Structure (SMILES): O=C(O)Cc1ccccc1Nc1c(Cl)cccc1Cl
- outcome [1]: inactive
- outcome [2]: inactive
- outcome [3]: inactive
- outcome [4]: inactive
- outcome [5]: inactive
- outcome [6]: inactive
- outcome [7]: inactive
- outcome (HGF (gene 3082)): inactive
- AC50 [8]: 16.5 µM (active)
- outcome [9]: inactive
- outcome [10]: inactive
- outcome [11]: inactive
- outcome [12]: inactive
- outcome [13]: inactive
- outcome [14]: inactive
- outcome [15]: inactive
- outcome [16]: inactive
- outcome [17]: inactive
- outcome [18]: inactive

Structure (SMILES): COc1cc(S(=O)(=O)O)c(C)cc1N=Nc1c(O)ccc2cc(S(=O)(=O)O)ccc12
- outcome [2]: inactive
- outcome [19]: inactive
- outcome [3]: inactive
- outcome [4]: inactive
- outcome [5]: inactive
- outcome [6]: inactive
- outcome [7]: inactive
- outcome (HGF (gene 3082)): inactive
- outcome [8]: inactive
- outcome [9]: inactive
- outcome [10]: inactive
- outcome [11]: inactive
- outcome [12]: inactive
- outcome [13]: inactive
- outcome [14]: inactive
- outcome [15]: inactive
- outcome [16]: inactive
- outcome [17]: inactive

Structure (SMILES): NCC1(Cc2noc(=O)[nH]2)CCCCC1
- outcome [1]: inactive
- outcome [2]: inactive
- outcome [3]: inactive
- outcome [4]: inactive
- outcome [5]: inactive
- outcome [6]: inactive
- outcome [7]: inactive
- outcome [8]: inactive
- outcome [9]: inactive
- outcome [10]: inactive
- outcome [11]: inactive
- outcome [12]: inactive
- outcome [13]: inactive
- outcome [14]: inactive
- outcome [15]: inactive
- outcome [16]: inactive
- outcome [17]: inactive
- outcome [18]: inactive

Structure (SMILES): COCCOCCOC
- outcome [1]: inactive
- AC50 [2]: 2.1 µM (active)
- AC50 [3]: 0.925 µM (active)
- AC50 [4]: 2.14 µM (active)
- outcome [5]: inactive
- AC50 [6]: 9.92 µM (active)
- outcome [7]: inactive
- AC50 (HGF (gene 3082)): 1.5 µM (active)
- outcome [8]: inactive
- AC50 [9]: 0.87 µM (active)
- AC50 [10]: 0.683 µM (active)
- outcome [11]: inactive
- outcome [12]: inactive
- outcome [13]: inactive
- outcome [14]: inactive
- AC50 [15]: 0.582 µM (active)
- AC50 [16]: 0.983 µM (active)
- AC50 [17]: 1.21 µM (active)
- outcome [18]: inactive

Structure (SMILES): NC(=O)Cn1c(=O)cc(CCN2CCN(c3nccc4sccc34)CC2)c2ccc(F)cc21
- AC50 [1]: 50 µM (active)
- outcome [2]: inactive
- outcome [3]: inactive
- outcome [4]: inactive
- AC50 [5]: 21.9 µM (active)
- AC50 [6]: 13.1 µM (active)
- AC50 [7]: 50 µM (active)
- outcome [8]: inactive
- AC50 [9]: 50 µM (active)
- AC50 [10]: 76.6 µM (active)
- outcome [11]: inactive
- outcome [12]: inactive
- outcome [13]: inactive
- outcome [14]: inactive
- outcome [15]: inactive
- AC50 [16]: 50 µM (active)
- AC50 [17]: 50 µM (active)

Structure (SMILES): Clc1cc(Cl)c(Cl)cc1Cl
- outcome [1]: inactive
- outcome [2]: inactive
- outcome [3]: inactive
- outcome [4]: inactive
- outcome [5]: inactive
- outcome [6]: inactive
- outcome [7]: inactive
- outcome [8]: inactive
- outcome [9]: inactive
- outcome [10]: inactive
- outcome [11]: inactive
- outcome [12]: inactive
- outcome [13]: inactive
- outcome [14]: inactive
- outcome [15]: inactive
- outcome [16]: inactive
- outcome [17]: inactive

Structure (SMILES): O=C(N[C@@H](Cc1ccccc1)[C@@H](O)C(=O)N1C[C@@H](O)[C@@H](O)C1)c1cc2cc(Cl)ccc2[nH]1
- AC50 [1]: 81.7 µM (active)
- outcome [2]: inactive
- outcome [3]: inactive
- outcome [4]: inactive
- outcome [5]: inactive
- outcome [6]: inactive
- AC50 [7]: 89 µM (active)
- outcome (HGF (gene 3082)): inactive
- outcome [8]: inactive
- outcome [9]: inactive
- AC50 [10]: 63.4 µM (active)
- outcome [11]: inactive
- outcome [12]: inactive
- outcome [13]: inactive
- outcome [14]: inactive
- outcome [15]: inactive
- outcome [16]: inactive
- AC50 [17]: 20.1 µM (active)
- outcome [18]: inactive
